# Bioassay records: PubChem BioAssay, National Center for Advancing Translational Sciences (NCATS)
# ATXN2 expr inh: reduces ATXN2 reporter expression in HEK-293 cells; HEK-293 ATXN2-luciferase reporter, luminescence, 24 h; Potency, µM (top dose mostly 57 µM), without a hit: at the top dose activity change, negative = inhibition, actives largely listed as inhibitors; actives 0.72% (n = 360,000); note: % is set by controls: 0 for no effect and ±100 for the full control effect; nearly all actives have a fitted effect of over 55% in size
#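 qHTS (up to 57 uM final) was run with 24 h compound exposure of reporter cells at 37 °C. Each well was multiplexed: SteadyGlo luminescence measured ATXN2-luciferase expression after a fluorogenic Gly-Phe-AFC viability readout (25 uM final).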
# DT40 TDP1 no CPT: qHTS for Inhibitors of human tyrosyl-DNA phosphodiesterase 1 (TDP1): qHTS in cells in absence of CPT; AID 686978, 2013; Potency, µM (series often up to 46.2 µM), for inactives: at the top dose activity change, negative = growth inhibition, usual class: inhibitors; actives 15% (n = 420,000); DT40 Tdp1-/- hTDP1 cells, no CPT, ATP luminescence, 48 h; note: % is set by controls: 0 for no effect and ±100 for the full control effect; nearly all actives have a fitted effect of over 55% in size
#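 Seeded 400 DT40-hTDP1 cells/well (vehicle DMSO, no 20 nM CPT); pinned compounds; ≥48 hr at 37 °C; CellTiter-Glo luminescence as viability measure.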
# HepG2 viability: kills HepG2 cells in TGF-b inhibitor counter-screen; HepG2 CAGA-GFP viability, ATP luminescence, 18 h; Potency, µM (titrated, usually from 46.1 µM), for inactives: at the highest dose activity change, negative = cytotoxicity, usual class: cytotoxic; actives 0.76% (n = 410,000); AID 588856
#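 CellTiter-Glo luminescence gave cytotoxicity after 18 hours at 37 degrees C. The cells were HepG2 CAGA-GFP in 1% FBS DMEM, stimulated with 500 pg/mL TGF-beta after compound addition. %Activity was normalised to no-cell wells (complete cell-killing) and DMSO (no toxicity), and curves were fitted and classified.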
# ATXN viability: viability counter-screen for ATXN expression inhibitors. actives 0.49% (n = 400,000). AID 651635. S2 cells (HEK-293 line with an ATXN2-luciferase reporter) viability, CellTiter-Fluor protease fluorescence, 24 h. Potency, µM (titrated, usually from 56.7 µM), actives largely listed as cytotoxic; note: nearly all actives have a fitted effect of over 40% in size
# TGFb SMAD3 inh: inhibitors of TGF-b signaling; Potency, µM (top dose mostly 46.1 µM), for inactives: at the highest dose activity, negative = inhibition, usual class: inhibitors; HepG2 CAGA-GFP TGF-b/SMAD3 reporter, GFP fluorescence, 18 h; TGF-beta stimulated, 500 pg/mL final; actives 1.2% (n = 410,000); note: % is set by controls: 0 for no effect and ±100 for the full control effect; nearly all actives have a fitted effect of over 65% in size
#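 First, reporter cells (HEPG2 CAGA-GFP) rested 2 h at 37 degrees C. Next, compounds were pinned in and TGF-beta added to 500 pg/mL final. After 18 h, GFP was imaged per cell and summed per well.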
# TDP1 cell CPT: DT40-hTDP1 cell growth loss with CPT; chicken DT40 Tdp1-/-;hTDP1 cells + 20 nM CPT, ATP luminescence, 48 h; Potency, µM (doses to about 46.2 µM), inactives show top-dose activity change, negative = growth inhibition, usual class: inhibitors; actives 12% (n = 420,000); AID 686979; note: % is set by controls: 0 for no effect and ±100 for the full control effect; nearly all actives have a fitted effect of over 55% in size
#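 Chicken DT40 Tdp1-/- cells complemented with human TDP1, 400 cells/well, exposed to compounds plus 20 nM camptothecin for at least 48 h at 37 C; viability read as ATP content by CellTiter-Glo luminescence.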
# * marks the source's active call; other numbers are inactive results; i = inactive; u = inconclusive; x = no result shown; [ ] = another dose, or the depositor's remark. A selection: hits, their analogues and other compounds. The true share with any hit is near 17%. Calls come from the whole dose curve; as a rule, active = well fitted curve in the direction sought with a large enough effect; inconclusive = small, poorly fitted or top-dose-only effect, or another doubt; inactive = no such curve, though single readings can be large; an effect the other way counts as inactive or inconclusive. Potency is the fitted concentration of half-maximal effect.
SMILES,ATXN2 expr inh,DT40 TDP1 no CPT,HepG2 viability,ATXN viability,TGFb SMAD3 inh,TDP1 cell CPT
CCOC(=O)c1nc(Nc2ccc(Nc3ccccc3)cc2)c2ccccc2n1,u,7.3µM*,-19%,u,-26%,13µM*
NC(=O)CN(c1ccc(Oc2ccccc2)cc1)S(=O)(=O)c1ccccc1,-6%,u,15%,i,5%,21µM*
COc1ccc(-c2cc(-c3ccccc3)c(C#N)c(SCC(=O)O)n2)cc1,-6%,u,-154%,i,0%,-28%
CN(C)S(=O)(=O)c1ccc(Cl)c(C(=O)NC2CCN(Cc3ccccc3)C2)c1 (stereo not given),1%,u,-22%,i,9%,-9%
O=C(Nc1scc(-c2ccc(Br)cc2)c1C(=O)O)c1ccccc1F,14%,16µM*,-40%,i,-5%,u
O=C(COC(=O)c1cncc(Br)c1)Nc1ccc(F)c(F)c1F,-1%,-20%,6%,i,0%,-21%
CC(=O)c1c(-c2ccccc2)c2cc([N+](=O)[O-])ccc2[nH]c1=O,x,15µM*,2%,u,-9%,u
CCOc1ccc(/C=C/c2nc(C#N)c(NC3CCCCC3)o2)cc1,x,u,6%,x,-20%,u
O=C(NCc1ccccc1Cl)NCc1noc2ccccc12,41%,9.2µM*,-18%,i,-24%,u
CCOc1ccc(NC(=O)CSc2nnc(Cc3cccn3C)n2-c2ccc(OC)cc2)cc1,-1%,u,-19%,i,-3%,u
Cc1[nH]n(-c2ccccc2)c(=O)c1C(c1ccccc1[N+](=O)[O-])C(C#N)C#N (stereo not given),x,u,-2%,i,-18%,u
O=C(CN1CCN(C(=O)c2ccc(-c3nc4ccccc4s3)o2)CC1)Nc1ccc(F)cc1,u,26µM*,-13%,u,u,u
O=C(Nc1nc2ccc(S(=O)(=O)N3CCCC3)cc2s1)c1cccc(F)c1,27%,12µM*,-1%,i,-4%,u
CCCNC(=O)C1(C)CCCN(C(=O)c2ccc3ccccc3c2)C1 (stereo not given),0%,u,-4%,i,-1%,-19%
O=C(CC(c1ccccc1)c1ccccc1O)NCc1ccccc1Cl (stereo not given),0%,16µM*,-5%,i,0%,23µM*
CCN(C(=O)CCc1nnc2ccc(N3CCC4(CC3)OCCO4)nn12)c1ccccc1,10%,13%,5%,i,2%,-14%
CC1CCN(c2nc3ccccc3nc2SCC(=O)Nc2ccccc2C(C)C)CC1,14%,u,-44%,i,-26%,18µM*
Nc1nccc(Oc2ccc(NC(=O)c3c[nH]cc(-c4ccc(F)cc4)c3=O)cc2F)c1Cl,31µM*,x,x,x,x,x
Cc1cccc2cc(CN(CC3CCCO3)C(=O)C3CC3)c(N(C)C)nc12 (stereo not given),x,1%,x,i,x,-3%[9.04 µM]
COc1cccc(CNC(=O)c2oc3c(c2C)-c2nn(Cc4cccc(Cl)c4)cc2CC3)c1,x,18µM*,-13%,x,0%,u
Cn1nnnc1SCC(=O)Nc1ccc(S(=O)(=O)N2CCOCC2)cc1,2%,23%,1%,i,4%,0%
Cc1cc(/C=c2/sc3nc4ccccc4n3c2=O)c(C)n1-c1ccccn1,-84%,18µM*,-17%,i,26%,u
